From ChEMBL document CHEMBL4513216, “Probing the Open Global Health Chemical Diversity Library for Multistage-Active Starting Points for Next-Generation Antimalarials” (ACS Infect Dis, 2020)
The campaign covered roughly 69,000 compounds. About 8,600 (12%) showed an effect of 50% or more. Only a selection was taken, and strong results are over-represented in it overall.

Each molecule was assayed on Plasmodium berghei (assay: Screen against P. berghei liver stage (PbLuc), transformed with Luciferase, at 10uM). Settings: tested at 10 uM.
Type: functional, HepG2
Work on `COc1ccc(CN2CCc3nnc(COCCN(C)C)n3CC2)cc1` yielded an INHIBITION of 22.4%. With `CCc1ncc(C(=O)NC(C)(C)C(=O)OC)s1` the INHIBITION was 40.6%. Molecule `CC(C)n1cc(S(=O)(=O)N2CCSCC2)cn1` has an INHIBITION of -28.8%. For `COc1ccccc1OC(C)CNC(=O)c1cnc[nH]1` (stereo not given), the INHIBITION was -15.5%. `O=C(c1cocn1)N1CCC2(CC1)CC(Oc1ccccn1)CO2` (stereo not given) was tested, and the INHIBITION was -0.804%. For `CC(C)c1noc(CN2CCN(CCO)CC2)n1`, the INHIBITION was -10.875%. In the case of `CC(C)(C)n1cc(C(=O)N2CCN(Cc3cccnc3)CC2)cn1`, the INHIBITION is reported as -39.67%. Molecule `COc1cc(C(=O)NCc2cc(N3CCOCC3)ncn2)ccn1` has an INHIBITION of 63.7%. In the case of `Cn1ncc2c(N3CCN4CCCCC4C3)nc(C3CCCC3)nc21` (stereo not given), the INHIBITION is reported as -24.8%. With `CCOCCN1C[C@H](c2cccc(OC)c2)[C@@H](N)C1` the INHIBITION was 39.9%. With `COc1ccc(CNc2cnn(C)c(=O)c2Cl)cc1` the INHIBITION was 52.3%. Work on `COCC(=O)N1C[C@H]2CNC[C@@]2(C(=O)NCc2cccc3[nH]ccc23)C1` yielded an INHIBITION of 13.1%. `CN(Cc1cccc2cnccc12)C(=O)CCc1n[nH]c2c1CCCC2` showed an INHIBITION of 34.9%. With `Cc1nc(NS(=O)(=O)c2cc(C)c(Br)cc2C)no1` the INHIBITION was 49.4%. Work on `Cn1cccc1C(=O)N1CCC2(CC1)CN(c1ccccc1)C(=O)CO2` yielded an INHIBITION of 33.4%. Work on `CCN1CCN(C)C2(CCN(Cc3ccc(C)o3)CC2)C1=O` yielded an INHIBITION of -93.5%. `CC1CN(Cc2cccnc2)CCN1c1ccc2nncn2n1` (stereo not given) gave an INHIBITION of 16.9%. With `NC(=O)C1(c2cnccn2)CCCN1Cc1ccncc1` (stereo not given) the INHIBITION was 72.3%. `COCCN1CC2(CCOCC2)c2cc(NC(=O)C3CC=CC3)ccc21` showed an INHIBITION of 76.5%. `Fc1cnc(N2CC[C@@H]3OC(COCc4cccnc4)CC[C@@H]32)nc1` (stereo not given in full) gave an INHIBITION of 37.8%. In the case of `CCCN1CCC2(CC1)CN(C(=O)c1cccnc1)c1ccc(F)cc12`, the INHIBITION is reported as 26.7%. `COCc1ncc(CN2CCC3(CCC(=O)N(CC(C)O)C3)CC2)cn1` (stereo not given) gave an INHIBITION of 55.2%. `Cc1ccc(CN2CCc3onc(C(=O)NCCN(C)C)c3C2)o1` gave an INHIBITION of 54.4%. For `CCC(CO)N(Cc1cccs1)C(=O)CSC` (stereo not given), the INHIBITION was -36.3%. Work on `Cc1[nH]c2ccc(CNc3cc(C(=O)NC(C)C)ccn3)cc2c1C` yielded an INHIBITION of 55.4%. `CC(C)c1nc2c(n1C)CCN(CC(=O)Nc1nncs1)C2` was tested, and the INHIBITION was -12.2%. `Cc1ccsc1C(=O)NC(C)c1ccc2c(c1)CCC(=O)N2` (stereo not given) was tested, and the INHIBITION was 11.7%. With `O=C(Cn1ncc(N2CCCC2)cc1=O)Nc1ccc2nccnc2c1` the INHIBITION was 6.69%. `Cn1nc(C(C)(C)C)cc1NC(=O)Cn1ccccc1=O` showed an INHIBITION of 54.3%. `c1ccc(CCN2CCCC2c2ccnc(Nc3cnccn3)n2)cc1` (stereo not given) was tested, and the INHIBITION was 25.8%. With `Cc1nc(C)n(CC2CN(CCOc3ccccc3C#N)CCO2)n1` (stereo not given) the INHIBITION was -15.5%. `CCOC(=O)CNC(=O)NCc1cccn1Cc1ccccc1C` was tested, and the INHIBITION was -21.3%. Work on `O=C(c1ccc(-n2cccn2)c(F)c1)N1CCCN2CCCC2C1` (stereo not given) yielded an INHIBITION of 49.1%. Work on `COc1ccc(CN2CCC3(CC2)CCN(CC(=O)N(C)C)C3=O)cc1` yielded an INHIBITION of -8.51%. For `Cn1ccc(C(=O)NCCOc2ccc3c(c2)CCC3)cc1=O`, the INHIBITION was -15.5%. `CCC(=O)N1CCC2(CC1)COc1ccccc1S(=O)(=O)N(C)C2` was tested, and the INHIBITION was -0.182%. In the case of `Cc1cccc(CN(Cc2ccc(C)o2)C2CC(C)(C)NC(C)(C)C2)n1`, the INHIBITION is reported as 53.5%. `Clc1cccc(Cl)c1CNCCOc1ccccn1` gave an INHIBITION of 60%. With `CSc1nccc(N2CCC(=O)N(CC3CC3)C(C(C)C)C2)n1` (stereo not given) the INHIBITION was 7.43%. Work on `Cc1ccc2nc(CN3CCN(C4CCCC4)C(=O)C3)cc(O)c2c1` yielded an INHIBITION of -0.529%. `O=C1CCC(C(=O)N2CCOC(Cc3cccc4ccccc34)C2)=NN1` (stereo not given) showed an INHIBITION of 53.7%. With `CN1CCc2c(C#N)c(NCC3CCCO3)n3cnnc3c2C1` (stereo not given) the INHIBITION was -1.45%. `CCOc1cc(C)nc(N2CCN(Cc3nccn3C)CC2)n1` was tested, and the INHIBITION was 12.2%. `CCOc1ncccc1NC(=O)N1CCCC(CNC(N)=O)C1` (stereo not given) gave an INHIBITION of 22.8%. Work on `CO[C@H]1C[C@@H](O)C12CCN(C(=O)CCCOc1ccccc1)CC2` yielded an INHIBITION of 72.3%. Work on `OC(c1cnn(-c2ccccc2)c1)C(F)(F)F` (stereo not given) yielded an INHIBITION of 26.5%. Work on `CCN(CC1=CCN(C)CC1)C(=O)CCOC` yielded an INHIBITION of 29.5%. With `c1ccc(-n2nnnc2NCc2ccc3c(c2)OCO3)cc1` the INHIBITION was 64.5%. With `Cc1ccc2c(c1)[C@@H](CC(=O)N(C)C)CCO2` the INHIBITION was 14.5%. In the case of `Cc1nn(C)c(=O)c2nn(-c3cccc(Cl)c3)c(C)c12`, the INHIBITION is reported as 37.2%. With `Cn1nccc1NC(=O)c1cccc(CN2C[C@H]3CC[C@@H](C2)N3)c1` the INHIBITION was 6.09%. Work on `COCCC(=O)N1CCCC(CCc2ccc(F)c(F)c2)C1` (stereo not given) yielded an INHIBITION of 4.97%. For `Cc1nn(C)c2cnn(Cc3ccc(C(=O)NCC4CC4)o3)c12`, the INHIBITION was 38.3%. `Cc1[nH]ncc1CCCNC(=O)N1CCOC(C)C1` (stereo not given) was tested, and the INHIBITION was -1.95%. Molecule `Cc1nc(CN2CCOC(Cn3cncn3)C2)nc2ccccc12` (stereo not given) has an INHIBITION of 21.1%. In the case of `COCCN1CCCC1(C)c1nc(C)cc(N)n1` (stereo not given), the INHIBITION is reported as -3.94%. For `Cc1nccn1CCC1CCN(C2CCC3(CCNCC3)CC2)CC1`, the INHIBITION was 12.1%. `O=C(NCc1ccc(Cl)cc1)C1=NOC2(CCNC2)C1` (stereo not given) showed an INHIBITION of 1.71%. With `c1ccc(-n2ccc(CNCC3CCCN3c3cccnn3)n2)cc1` (stereo not given) the INHIBITION was 16.9%. `CC(=O)NCc1nnn2c1CN(c1ncccn1)CCC2` gave an INHIBITION of 54.8%. With `CNC(=O)c1n[nH]c2c1C(c1cccc3nsnc13)CC(=O)N2` (stereo not given) the INHIBITION was 46.9%. Molecule `CC(C)C(Sc1nncn1C1CC1)C(=O)NCc1cccnc1` (stereo not given) has an INHIBITION of -38%. For `Cc1cc(C)n(CC2CN(Cc3cc(C)on3)CCO2)n1` (stereo not given), the INHIBITION was 16%. `COC1CCN(c2cc(C(C)C)nc3ccnn23)C1` (stereo not given) was tested, and the INHIBITION was 7.6%. In the case of `Cn1ccnc1CN1CCC(c2nc3ccccc3n2C)CC1`, the INHIBITION is reported as 39.3%. `Nc1cc(-c2cccc3c2CCNC3)ncn1` showed an INHIBITION of 28.7%. Molecule `Cc1nc(NC(=O)NC(CS(C)(=O)=O)c2ccccc2)sc1C` (stereo not given) has an INHIBITION of 35.1%. With `COC1CCN(c2ccc(F)cc2CN(C)C(C)C(N)=O)CC1` (stereo not given) the INHIBITION was 7.3%. In the case of `CNc1cncc(C2CCCN2C(=O)c2ccc3oc(C)cc3c2)n1` (stereo not given), the INHIBITION is reported as 6.81%. `Cc1cccc(CNC(=O)CNc2cc(CO)ccc2Cl)c1` showed an INHIBITION of 14.2%.
